Values joined by “and” are separate entries in the source; they are usually repeats but may differ in a detail not shown here. Equal values may be shown once. The whole screen tested about 16,000 compounds, of which about 5,800 (36%) were called active. Another 23% or so got no clear call; they are omitted. This is one part of the list. Unmarked numbers belong to inactive results. Calls come from the whole dose curve; as a rule, active = well fitted curve in the direction sought with a large enough effect; inconclusive = small, poorly fitted or top-dose-only effect, or effect the other way; inactive = no such curve, though single readings can be large or run the other way.
Target: Cytochrome P450 2C19 (Homo sapiens) (UniProt P33261)
Sequence (P33261 whole entry, looked up): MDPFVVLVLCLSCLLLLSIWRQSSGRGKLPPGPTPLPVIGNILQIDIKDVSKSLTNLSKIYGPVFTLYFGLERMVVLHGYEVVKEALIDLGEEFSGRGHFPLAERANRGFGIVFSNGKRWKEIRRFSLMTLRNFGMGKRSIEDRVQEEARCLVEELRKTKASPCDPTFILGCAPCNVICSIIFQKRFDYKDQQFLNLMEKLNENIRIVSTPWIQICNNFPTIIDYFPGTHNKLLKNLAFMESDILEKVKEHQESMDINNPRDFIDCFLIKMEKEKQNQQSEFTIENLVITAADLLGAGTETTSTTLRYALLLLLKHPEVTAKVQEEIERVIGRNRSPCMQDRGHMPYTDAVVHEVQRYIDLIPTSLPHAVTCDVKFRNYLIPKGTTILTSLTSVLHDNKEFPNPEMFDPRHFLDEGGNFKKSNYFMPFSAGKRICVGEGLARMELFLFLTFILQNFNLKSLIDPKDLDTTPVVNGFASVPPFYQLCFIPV
Assay: Cytochrome panel assay with activity outcomes
Conditions: recombinant CYP, pro-luciferin dealkylation, luminescence, p450-cyp2c19; series mostly up to 57.1 µM
% is set by controls: 0 for no effect and ±100 for the full control effect.

Structure (SMILES) | activity, negative = inhibition | AC50
[N-]=[N+]=NC[C@@H]1O[C@@H](n2cnc3c(N)ncnc32)[C@@H]2O[C@@H]21 | 18.5% [at 11.4 µM] | 
CNC(=O)[C@H](C)[C@@H]1C[C@@]1(C)[C@@H](NC(=O)OCc1ccccc1)c1ccccc1 |  | 0.631 µM (active)
CCOc1ccc(Cc2nc(C)c(CC(=O)N3CCOCC3)c(=O)[nH]2)cc1 |  | inactive
C/C(=C\c1ccc(Cl)cc1)C(C)(C)C(=O)O | -25.9% [at 11.4 µM] | 
COCCNc1cc(-c2ccccc2C)ncn1 |  | 15.8 µM (active)
CCn1c(C)c(C)c2cc(C(=O)Nc3cccc(Cl)c3)ccc21 |  | 7.08 µM (active)
Cc1ccc(-c2c3c(nc4sc(C(N)=O)c(N)c24)CCC3)cc1 |  | 14.1 µM (active)
C[C@@H](C1=C(CCN(C)C)Cc2ccccc21)c1ccccn1 |  | 2.51 µM (active)
Cc1cc2ccccn2c1C(=O)c1nc(N2CCOCC2)ncc1Cl |  | 7.94 µM (active)
COC(=O)c1[nH]c2cc(OC)ccc2c1NC(=O)c1nonc1C |  | inactive
Cn1cccc1C(=O)N1CCC2(CC1)CCN(c1ccccn1)CC2 |  | inactive
CN(C)CCNS(=O)(=O)N(C)C | 0.116% [at 11.4 µM] | 
CCOC(=O)N1CCN(S(=O)(=O)c2ccc3[nH]cc(C(=O)O)c(=O)c3c2)CC1 |  | inactive
C[C@@]1(C(NC(=O)Cc2ccc(C(F)(F)F)cc2)c2ccc(-c3ccccc3)cc2)C[C@H]1C1CCCCC1 (stereo partly drawn) |  | inactive
CCCOc1ccc(-c2nc(N)n[nH]2)cc1 |  | inactive
Cc1c(NC(=O)/C=C/c2cn(-c3ccccc3)nc2-c2ccc(F)cc2)c(=O)n(-c2ccccc2)n1C |  | inactive
CNc1oc(-c2cccs2)nc1C#N |  | inactive
CC(=O)Nc1ccc(NC(=O)Cn2c(-c3ccc(F)cc3)cnc2SCC(=O)Nc2c(C)cccc2C)cc1 |  | 1.58 µM (active)
COc1ccc(C2C(C(=O)N3CCN(C)CC3)c3ccccc3C(=O)N2C2CCCCC2)cc1 (stereo not drawn) |  | inactive
O=C(O)c1ccc(/C=N\N=C2c3ccccc3-c3ccccc32)cc1 | 19.5% [at 11.4 µM] | 
NCCCNCCCCNCCCN |  | 7.94 µM (active)
COc1ccc(/C=N/NC(=O)c2cc(-c3ccc(C)cc3C)nc3ccccc23)cc1COC(C)=O |  | inactive

Structure (SMILES) | activity, negative = inhibition | AC50
CC(=O)NCCNc1nc(-c2ccc(C(=O)N(C)C)cc2)nc2ccccc12 |  | inactive
CC(C)CCn1c(Oc2ccccc2Cl)nc2c1c(=O)n(C)c(=O)n2C |  | 15.8 µM (active)
c1nc(NC2CCNCC2)c2cc(-c3ccoc3)ccc2n1 |  | inactive
O=C(NCc1cccnc1)C1COc2ccccc2O1 (stereo not drawn) |  | 8.91 µM (active)
O=c1c(-c2ccc(Cl)cc2)nc2cnc(N3CCOCC3)nc2n1CCc1ccccc1 |  | inactive
Cc1ccc(C(=O)N2CCN(C3c4cccc5cccc(c45)C3NS(=O)(=O)c3ccccc3)CC2)cc1 (stereo not drawn) |  | 3.16 µM (active)
N#Cc1c(-c2ccc(Cl)cc2)nc2n(c1=O)CCCS2 |  | 7.94 µM (active)
CCN(CC)CCCCCCCCOC(=O)c1cc(OC)c(OC)c(OC)c1 |  | inactive
CCN(CC)c1nc(Nc2ccccc2)nc(Oc2ccc(C(=O)OC)cc2)n1 |  | 7.94 µM (active)
COc1ccccc1CNc1ncnc2ccc(-c3ccc(N(C)C)cc3)cc12 |  | 10 µM (active)
C/C(CCN1CCCCc2nc(C)c(C)cc21)=N\O[C@@H](C)c1cn([C@H](CO)Cc2ccccc2)nn1 | -12.5% [at 11.4 µM] and 36.9% [at 11.4 µM] | 
Cc1ccc(S(=O)(=O)NCC2CCC(C(=O)O)CC2)cc1 (stereo not drawn) |  | inactive
c1ccc(-c2ccc(N3CC4(CCNCC4)C3)cc2)cc1 |  | inactive
O=C(Nc1ccc(Cl)c(C(F)(F)F)c1)C1CCCN(S(=O)(=O)c2cnc[nH]2)C1 (stereo not drawn) |  | 0.562 µM (active)
OC(Cc1nc2ccccc2[nH]1)c1ccccc1Cl (stereo not drawn) |  | 8.91 µM (active)
O=C(O)c1ccccc1Nc1cccc(OCc2ccc3ccccc3n2)c1 |  | 5.01 µM (active)
C/C(=N/NC(=O)Cc1cccn1C)c1ccccc1 |  | 10 µM (active)
COc1ccccc1CNCc1cccs1 |  | 8.91 µM (active)
Clc1ccc(Sc2cc(N3CCOCC3)nc(-c3ccccc3)n2)cc1 |  | 3.55 µM (active)
CCNc1ncc2nc(CCc3ccccc3)c(=O)n(CCOC)c2n1 |  | 10 µM (active)
CSc1nsc(SC)c1NC(=O)OCc1ccccc1 |  | 0.708 µM (active)
CN1CCN(c2ncc3nc(-c4cc(F)cc(F)c4)c(=O)n(CCC#N)c3n2)CC1 |  | inactive

Structure (SMILES) | activity, negative = inhibition | AC50
COc1ccc(C(=O)Nc2cc(Cl)ccc2OC(=O)c2ccc(OC)cc2)cc1 |  | 3.55 µM (active)
COc1ncc2nc(-c3cccc(C#N)c3)c(=O)n(CCC#N)c2n1 |  | inactive
COCCn1c(=O)c(-c2ccccc2)nc2cnc(Nc3cccc(OC)c3)nc21 |  | inactive
CC[N+](CC)(CC)CCOc1cccc(OCC[N+](CC)(CC)CC)c1OCC[N+](CC)(CC)CC |  | inactive
O=C(c1cnccn1)N1CCC2(CC1)CCN(c1ccccc1)CC2 |  | inactive
Cc1ccc(OCCCOc2cccc3cccnc23)cc1C |  | 1.12 µM (active)
Nc1nc(-c2cccnc2)cc(-c2cc(-c3cccnc3)nc(N)n2)n1 | -16.6% [at 11.4 µM] | 
O=c1c(-c2ccc(Cl)cc2)nc2cnc(N3CCOCC3)nc2n1C1CC1 |  | inactive
O=c1cnc2cnc(N3CCOCC3)nc2n1C1CC1 |  | inactive
N[C@@H]1CONC1=O |  | inactive
Fc1cccc(F)c1C(Nc1nncs1)Nc1nncs1 | 7.56% [at 11.4 µM] | 
CCCCC(=O)NC(Nc1cc(C)ccn1)(C(=O)OCC)C(F)(F)F (stereo not drawn) |  | 1.41 µM (active)
Cc1noc(C)c1-c1nc(N2CCN(C)CC2)c2ccccc2n1 |  | inactive
CCOC(=O)c1oc2ccccc2c1NC(=O)c1ccc(S(=O)(=O)N(C)C)cc1 |  | inactive
CCOC(=O)CNS(=O)(=O)c1cc(-c2nn(C)c(=O)c3ccccc23)ccc1C |  | 3.16 µM (active)
N#Cc1cccc(-c2ccc3ncnc(NCc4ccccc4)c3c2)c1 |  | inactive
Cc1ccc(C(=O)Nc2ccc(Cc3ccncc3)cc2)cc1[N+](=O)[O-] |  | 1.12 µM (active)
O=C(O)CP(=O)(O)O |  | inactive
O=C(Nc1ccc2nc(SCc3ccc(Cl)cc3)sc2c1)c1ccccc1C(=O)N1CCOCC1 |  | 3.98 µM (active)
O=c1c(Cl)c(N2CCN(S(=O)(=O)c3ccc(F)cc3)CC2)cnn1-c1cccc(Cl)c1 |  | 4.47 µM (active)
COc1ccc(OCc2nnc(SCC(=O)N3c4ccccc4Sc4ccc(Cl)cc43)o2)cc1 |  | 6.31 µM (active)
CC(C)CCNC1=NCCCCC1 |  | inactive

Structure (SMILES) | activity, negative = inhibition | AC50
C[N+](C)(C)CCCCCCCCCC[N+](C)(C)C |  | inactive
Cc1ccccc1-c1nc(NC2CCNCC2)c2ccccc2n1 |  | inactive
COc1ccc(C(=O)Nc2cccc(OC(=O)c3ccc(C)c(C)c3)c2)cc1 |  | 7.94 µM (active)
COc1ccccc1NC(=O)Nc1nc(-c2cccnc2)nc2ccccc12 |  | inactive
COc1ccc(NC(=O)N2CCCC3(CCN(C(=O)c4csnn4)CC3)C2)cc1 |  | inactive
CCOc1ccc(Cl)cc1CNCCNCC(C)O (stereo not drawn) |  | inactive
CCN1C(=O)/C(=C2\SC(N3CCCCC3)=NC2=O)c2ccccc21 |  | 14.1 µM (active)
Cc1cc(OC(=O)c2ccccc2Cl)cc(=O)n1C |  | inactive
Oc1c(Br)cc(Br)cc1CN(Cc1cc(Br)cc(Br)c1O)C1CCCCC1 |  | 0.316 µM (active)
O=C(CCc1ccccc1)NCc1cccnc1 |  | 25.1 µM (active)
Cc1ccc(NC(=S)/C(=C(\[O-])c2ccc(C)c([N+](=O)[O-])c2)[n+]2ccccc2)cc1C |  | 7.94 µM (active)
c1cc(CN2CCCCC2)cc(OCCCNc2nc3ccccc3s2)c1 |  | inactive
CC(C)NNC(=O)c1ccncc1 |  | inactive
COc1ccc(C(=O)C(OC(=O)CNC(=O)c2ccco2)c2ccccc2)cc1 (stereo not drawn) |  | 10 µM (active)
O=C(O)[C@H]([C@H]1NCCS1)N1Cc2ccccc2C1 | -31.8% [at 11.4 µM] | 
Cc1cccc(CNc2nc(-c3cccc(NS(C)(=O)=O)c3)nc3ccccc23)c1 |  | 2.51 µM (active)
CC1=c2c(oc3cc(O)c(Nc4c(C)cc(O)cc4O)c(C)c23)=CC(=O)C1=Nc1c(C)cc(O)cc1O |  | 3.16 µM (active)
Clc1ccc(-n2nnnc2CN2CCOCC2)cc1 |  | 11.2 µM (active)
Cc1ccc2nc(/C(C#N)=C\c3ccc(OC(=O)c4cccs4)cc3)[nH]c2c1 |  | 2.24 µM (active)
OC[C@@H]1NC[C@@H](O)[C@@H](O)[C@H]1O |  | inactive
Cc1ccccc1OCCNC(=S)Nc1ccccc1 |  | 0.794 µM (active)
COc1ccc(NC(=O)CSc2nnc(C3CC3)n2N)cc1 |  | inactive

Structure (SMILES) | activity, negative = inhibition | AC50
COc1cccc2c1[C@@H]1CN(CCCCn3c(=O)[nH]c4c(sc5ncc(-c6ccccc6)nc54)c3=O)C[C@H]1CO2 |  | inactive
C1CCN(CC[C@@H]2CCCCN2)CC1 | 0.696% [at 11.4 µM] | 
COc1cc(OC)c2c(c1)C(=O)c1cc(OC)cc(OC)c1C2=O |  | inactive
CO[C@@H](NC(N)=O)C(=O)O | 20.6% [at 11.4 µM] | 
Cc1ccc(CNC(=O)C2CCCN2C(=O)NCc2ccccc2)cc1 (stereo not drawn) |  | 10 µM (active)
O=c1cnc2cnc(Nc3ccccc3)nc2n1C[C@H]1CCCO1 |  | inactive
CC(C)CC(c1nnnn1C(C)C)N1CCN(c2ccccc2)CC1 (stereo not drawn) |  | 5.01 µM (active)
CCOc1ccc(NC(=S)N(Cc2ccc(N(C)C)cc2)Cc2ccco2)cc1 |  | 1.58 µM (active)
CC(=O)NCCc1ccc(O)c(O)c1 |  | inactive
CCOC(=S)NC(=O)c1sc2ccccc2c1Cl |  | 3.16 µM (active)
N[C@H](C(=O)N[C@@H]1C(=O)N2C(C(=O)O)=C(Cl)CS[C@@H]12)c1ccccc1 |  | inactive
O=c1cnc2cnc(N3CCOCC3)nc2n1C[C@H]1CCCO1 |  | inactive
COc1ccc2c(c1OC)C(=O)N(C(C)C(=O)O)C2=O (stereo not drawn) |  | inactive
CCCCC/C=C\C[C@H](O)/C=C\c1cccc(C[C@H](O)CCCCO)n1 |  | inactive
COc1ccc(NC(C)=O)cc1NC(=O)CN1CCN(C2c3ccccc3-c3ccccc32)CC1 |  | 2.51 µM (active)
CC(=O)C1=NOC(CNC(=O)c2c(-c3ccccc3Cl)noc2C)C1 (stereo not drawn) |  | 11.2 µM (active)
COc1ccc(/C=C(\C#N)C(N)=O)c(OC)c1 | 6.18% [at 11.4 µM] | 
COc1cccc(-c2ccc3ncnc(NC4CC4)c3c2)c1 |  | 1.26 µM (active)
Cc1ccc(NCCC(=O)c2ccc(Cl)cc2)cc1 |  | 1.41 µM (active)
CN(C)C(=O)c1ccc(-c2cc(NCc3cccnc3)ncn2)cc1 |  | inactive

Source: PubChem BioAssay AID1851 (National Center for Advancing Translational Sciences (NCATS), 2009)
